Measurements taken from PubChem BioAssay (NCATS).
Results filed as inconclusive are left out. A number with no mark means an inactive call. Activity calls are given as the source filed them. Calls come from the whole dose curve; as a rule, active = well fitted cell-killing curve with a large enough effect; inconclusive = small, poorly fitted or top-dose-only effect; inactive = flat fitted curve, though single readings scatter.

Assay: Cellular viability qHTS for adrenocortical cancer (ACC) cell line SW-13 (AID 1963989); note: nearly all actives have a fitted effect of over 65% in size;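 for activity (max response): cells grown in serum-free medium with ITS supplement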
Details: SW-13 ACC cells viability, CellTiter-Glo, 48 h; activity (max response): stronger effect = lower value
Description: PI: Naris Nilubol, MD Surgical Oncology Program, National Cancer Institute (NCI) National Institute of Health (NIH), Bethesda, Maryland Adrenocortical cancer (ACC) is a rare malignancy with poor survival outcomes and few treatment options. Currently, mitotane is the only FDA-approved therapy for ACC. Although adjuvant radiation therapy is rarely utilized, it has the potential to improve survival in select cases. Through a quantitative high-throughput drug screen (qHTS), we identified auranofin (AF), a thioredoxin reductase (TXNRD) inhibitor, as a promising candidate drug. This study aims to evaluate whether AF can enhance the efficacy of radiation therapy in the treatment of ACC. Two human ACC cell lines, SW-13 and NCI-H295R, were screened using the National Center for Advancing Translational Sciences (NCATS) Pharmaceutical Collection (NPC) and the Mechanism Interrogation PlatE (MIPE) library (~4,991 compounds). CellTiter-Glo (Cat # G7570, Promega, Madison, WI) was utilized to measure cell viability. Described herein are the results of the corresponding viability assay.
PROTOCOL TABLE (as described by Inglese J, Shamu CE and Guy RK. 2007) SEQUENCE No. (e.g., 1, 2, 3, etc.); […] (e.g., Cells, Incubation, Reagent, etc.); VALUE; DESCRIPTION. 1; Cells; 5 uL; white, solid-bottom, 1536-well tissue-culture treated plates. 2; Time; overnight culture at 37C with 5% CO2. 3; Compounds and control; 23 nL; Kalypsis pin tool (Wako USA) equipped with a 1536-well pin head to transfer to the assay plates. 4; Time; 48 hours; 37C with 5% CO2. 5; Reagent; 4 uL; CellTiter-Glo luminescent substrate mix. 6; Time; 20 min at room temperature. 7; Detection; Luminescence; ViewLux plate reader NOTES (numbers refer to Sequence numbers above) 1. SW13 cells were harvested from a T175 flask and resuspended in ITS-supplemented DMEM serum-free medium at a concentration of 300 000 cells/mL. Then 5 uL of resuspended cells were dispensed into each well of white, solid-bottom, 1536-well tissue-culture-treated plates using a multidrop combi dispenser. The plates were covered with stainless steel gasket lids. 2-3. The plates were cultured overnight at 37C with 5% CO2. Twenty-three nL of compounds (eight selected concentrations from the NPC / MIPE) or positive control (10 mM stock of bortezomib) in DMSO was transferred to each well of the assay plate using a pin tool (Kalypsys, San Diego, CA, USA). The final concentration of the compounds in the 5 uL assay volume ranged from 0.5 nM to 46 uM. 4-6. After 48 hours of incubation at 37C and 5% CO2, 4 uL of CellTilter-Glo luminescent substrate mix (Promega, Madison, WI, USA) was added to each well. Then the plates were incubated for 20 minutes at room temperature. 7. After incubation, luminescence was measured using a ViewLux plate reader (PerkinElmer, Waltham, MA, USA) with a clear filter was used to measure the number of metabolically competent cells. To determine compound activity in the qHTS assay, the titration-response data for each sample was plotted and modeled by a four-parameter logistic fit yielding IC50 and efficacy (maximal response) values. […] REFERENCES: Inglese J, Shamu CE and Guy RK, Reporting data from high throughput screening of small molecule libraries, Nature Chemical Biology, 2007, 3(8): 438-441. doi.org/10.1038/nchembio0807-438.
% is set by controls: 0 for no effect and ±100 for the full control effect.

Row | Compound | activity (max response) [%] | Potency
1 | CCCCN(CCCC)C(C(N)=O)c1ccc(OC)cc1 (centres undefined) | 14.1 | –
2 | CCC(=O)Oc1ccc2c(c1)CC[C@@H]1[C@@H]2CC[C@@]2(C)[C@H]1C[C@@H](OC(=O)CC)[C@@H]2OC(=O)CC | 0.953 | –
3 | Cn1cc(C(=O)[C@@H]2CCc3nc[nH]c3C2)c2ccccc21 | -8.02 | –
4 | C=C[C@@H]1CN2CCC1C[C@H]2[C@H](O)c1ccnc2ccc(OC)cc12 (some centres undefined) | 5.73 | –
5 | Cc1c(Cl)cccc1S(=O)(=O)Nc1nc(CCN2CCOCC2=O)cs1 | 12.4 | –
6 | N[C@H](C(=O)O)[C@@H](O)c1ccc(O)c(O)c1 | 16 | –
7 | O=C(CCCN1CCN(c2ccccn2)CC1)c1ccc(F)cc1 | -12.5 | –
8 | C/C=C(/C(=C/C)c1ccc(OC(C)=O)cc1)c1ccc(OC(C)=O)cc1 | – | 18.4 µM (active)
9 | CCc1cc(Nc2nccc(-c3c(-c4ccc(OC)c(C(=O)Nc5c(F)cccc5F)c4)nc4ccccn34)n2)c(OC)cc1N1CCC(N2CCN(S(C)(=O)=O)CC2)CC1 | -11.3 | –
10 | CC(=C(CCOC(=O)C(C)C)SSC(CCOC(=O)C(C)C)=C(C)N(C=O)Cc1cnc(C)nc1N)N(C=O)Cc1cnc(C)nc1N | 9 | –
11 | O=C(Cc1ccccc1)Nc1nnc(CCSCCc2nnc(NC(=O)Cc3ccccc3)s2)s1 | 11.1 | –
12 | COc1ccc2cc(CCC(C)=O)ccc2c1 | 2.06 | –
13 | CC(C)NC[C@@H](O)COc1cccc2ccccc12 | -19.3 | –
14 | CCn1c(=O)c2c(nc(/C=C/c3ccc(OC)c(OC)c3)n2C)n(CC)c1=O | -21.5 | –
15 | CN(C(=O)CCCOc1ccc2[nH]c(=O)ccc2c1)C1CCCCC1 | -3.83 | –
16 | COc1ccc(-n2c(SCCCN3C(=O)c4cccc5cccc(c45)C3=O)nnc2-c2ccncc2)cc1 | -14.9 | –
17 | C[C@H]1CN(C2COC2)CCN1c1ccc(Nc2cc(-c3ccnc(N4CCn5c(cc6c5CC(C)(C)C6)C4=O)c3CO)cn(C)c2=O)nc1 | 10.6 | –
18 | O=C(CCBr)N1CCN(C(=O)CCBr)CC1 | -6.49 | –
19 | O=C(O)c1c(O)c(-c2ccccc2)nc2ccccc12 | 3.37 | –
20 | Nc1n[n+]([O-])c2ccccc2[n+]1[O-] | -11.6 | –
21 | C=CC[N+]1([C@H]2C[C@H]3[C@@H]4CC[C@H]5C[C@H](O)[C@@H](N6CCOCC6)C[C@]5(C)[C@H]4CC[C@]3(C)[C@H]2OC(C)=O)CCCC1 | -12.6 | –
22 | C[C@H](N)C(=O)N[C@@H](C)C(=O)NC1[C@H]2CN(c3nc4c(cc3F)c(=O)c(C(=O)O)cn4-c3ccc(F)cc3F)C[C@@H]12 (some centres undefined) | -13.3 | –
23 | COc1ccc([C@@H]2Sc3ccccc3NC(=O)[C@@H]2O)cc1 | – | 7.31 µM (active)
24 | COc1ccc2c(c1)C(=O)N(CCc1ccc(S(=O)(=O)NC(=O)NC3CCCCC3)cc1)C(=O)C2(C)C | -10.4 | –
